We go through 60 molecules from PubChem BioAssay.

Where “and” joins values, the source holds several entries; their conditions need not be identical. Equal values may be shown once. A number with no mark means an inactive call. No rule for the calls is given here.

For assay [1], the system named is Aerobactin synthetase IucA (Klebsiella pneumoniae hvKP1). Kind of assay: IucA enzyme inhibition, primary screen, biochemical, Spectrum library (AID 1346200).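 Also: 100% = wells without compound and 0% = wells lacking enzyme.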 The settings on record: malachite green pyrophosphate, A620, at 8 µM, hits give low values.
Assay [2] deals with Aerobactin synthetase IucA (Klebsiella pneumoniae, hypervirulent). Kind of assay: biochemical IucA inhibition screen of LOPAC library by absorbance (AID 1346212).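 Also: 100% = no compound wells and 0% = no enzyme wells.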 The following applies: IucA enzyme assay, absorbance (OD) readout; hits give low values;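 tested at 8 µM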.

The term remaining activity denotes the signal under treatment as a percentage of the control signal. As for `O=C(O)/C=C/c1ccc(O)c(O)c1`, the activity remaining in assay [1] was 101%. In assay [2], the remaining activity was 117%.
On the same counts, the results for `Cc1c(OCC(F)(F)F)ccnc1CS(=O)c1nc2ccccc2[nH]1` (stereo not given) are 121% and 111%.
Taken in the same sequence, the figures for `Cn1cnc2c1c(=O)[nH]c(=O)n2C` were 126% and 97.1%.
Regarding `COC(=O)[C@H]1[C@H]2C[C@@H]3c4[nH]c5cc(OC)ccc5c4CCN3C[C@H]2C[C@@H](OC(=O)c2cc(OC)c(OC)c(OC)c2)[C@@H]1OC`, the activity remaining in assay [1] was 109%. For the same molecule, in assay [2], the remaining activity is 102%.
Taken in the same sequence, the figures for `CC1=NS(=O)(=O)c2cc(Cl)ccc2N1` were 107% and 105%.
Taken in the same sequence, the figures for `CN(C)CCCN1c2ccccc2CCc2ccc(Cl)cc21` were 111% and 117%.
Taken in the same sequence, the figures for `Clc1ccc(C(c2ccccc2Cl)C(Cl)Cl)cc1` (stereo not given) were 92.7% and 111%.
Take `CN(C)CCN(Cc1cccs1)c1ccccn1`: in assay [1], the activity remaining is 120%. The remaining activity in assay [2] was 93%.
Turning to `CN1CCN(CCCN2c3ccccc3Sc3ccc(C(F)(F)F)cc32)CC1`, in assay [1], the activity remaining was 122%. The remaining activity in assay [2] is 93.4%.
Taken in the same sequence, the figures for `CN(C)CCOC(=O)COc1ccc(Cl)cc1` were 124% and 112%.
Taken in the same sequence, the figures for `CN1CCN(C2=Nc3cc(Cl)ccc3Nc3ccccc32)CC1` were 120% and 127%.
Take `CN(C)CCCN1c2ccccc2Sc2ccccc21`: the activity remaining in assay [1] is 109%. Also, the remaining activity in assay [2] is 95%.
Taken in the same sequence, the figures for `CC(CCc1ccccc1)NCC(O)c1ccc(O)c(C(N)=O)c1` (stereo not given) were 121% and 112%.
`CN(C)C(=O)Oc1ccc[n+](C)c1`: in assay [1], the activity remaining is 93.4%. In assay [2], the remaining activity was 91.3%.
On to `O=c1c(-c2ccc(O)cc2)coc2cc(O)cc(O)c12`, for which, in assay [1], the activity remaining was 109%. The remaining activity in assay [2] was 121%.
For the molecule `C=CCc1ccccc1OCC(O)CNC(C)C` (stereo not given), in assay [1], the activity remaining is 110%. The remaining activity in assay [2] is 91.4%.
Take `Clc1cccc(Cl)c1NC1=NCCN1`: the activity remaining in assay [1] was 119%. Also, the remaining activity in assay [2] is 122%.
In the case of `Oc1ccc(/C=C/c2cc(O)cc(O)c2)cc1`, in assay [1], the activity remaining was 110%. Further, in assay [2], the remaining activity was 75.6%.
Turning to `NNCCc1ccccc1`, the activity remaining in assay [1] was 112%. Further, the remaining activity in assay [2] was 93.4%.
In the case of `Nc1nc2c(ncn2COCCO)c(=O)[nH]1`, in assay [1], the activity remaining was 118%. Besides, the remaining activity in assay [2] was 120%.
As to `CN1Cc2c(N)cccc2C(c2ccccc2)C1` (stereo not given), in assay [1], the activity remaining is 119%. Besides, the remaining activity in assay [2] is 109%.
Taken in the same sequence, the figures for `Cc1ccc(S(=O)(=O)NC(=O)NN2CCCCCC2)cc1` were 117% and 91.6%.
Taken in the same sequence, the figures for `O=c1c(-c2ccc(O)cc2)coc2cc(O)ccc12` were 118% and 99.6%.
On the same counts, the results for `Cc1ccc(/C(=C\CN2CCCC2)c2ccccn2)cc1` are 103% and 121%.
For `NC(=O)c1cccc(N)c1`, the activity remaining in assay [1] was 121%. The remaining activity in assay [2] is 113%.
`O=C(O)C1=CC(=C(c2ccc(O)c(C(=O)O)c2)c2ccc(O)c(C(=O)O)c2)C=CC1=O`: the activity remaining in assay [1] was 101%. The remaining activity in assay [2] was 103%.
Consider `C1CCc2nnnn2CC1`, for which the activity remaining in assay [1] is 112%. The remaining activity in assay [2] was 107%.
Regarding `CCc1cccc2c3c([nH]c12)C(CC)(CC(=O)O)OCC3` (stereo not given), the activity remaining in assay [1] is 116%. Moreover, in assay [2], the remaining activity is 116%.
Regarding `CN(C)CCCN1c2ccccc2Sc2ccc(Cl)cc21`, in assay [1], the activity remaining is 115%. For the same molecule, the remaining activity in assay [2] is 110%.
On to `O=C(CCCN1CCC(O)(c2ccc(Cl)cc2)CC1)c1ccc(F)cc1`, for which the activity remaining in assay [1] was 117%. The remaining activity in assay [2] is 100%.
Taken in the same sequence, the figures for `Fc1ccc([C@@H]2CCNC[C@H]2COc2ccc3c(c2)OCO3)cc1` were 108% and 121%.
On the same counts, the results for `CCCN1C[C@H](CSC)C[C@@H]2c3cccc4[nH]cc(c34)C[C@H]21` are 120% and 95.5%.
Regarding `CC(COc1ccccc1)N(CCCl)Cc1ccccc1` (stereo not given), the activity remaining in assay [1] is 107%. In addition, the remaining activity in assay [2] was 109%.
On the same counts, the results for `CC(C)(C(=O)O)c1ccc(C(O)CCCN2CCC(C(O)(c3ccccc3)c3ccccc3)CC2)cc1` (stereo not given) are 113% and 107%.
Turning to `CCn1nc(C(=O)O)c(=O)c2cc3c(cc21)OCO3`, the activity remaining in assay [1] was 112%. The remaining activity in assay [2] was 111%.
Taken in the same sequence, the figures for `Cc1nc2ccccn2c(=O)c1CCN1CCC(C(=O)c2ccc(F)cc2)CC1` were 120% and 101%.
Taken in the same sequence, the figures for `O=C(Nc1ccc([N+](=O)[O-])cc1Cl)c1cc(Cl)ccc1O` were 93.6% and 113%.
For the molecule `CN(C)C(=O)Oc1cccc([N+](C)(C)C)c1`, the activity remaining in assay [1] was 87.4%. Further, the remaining activity in assay [2] is 120%.
On the same counts, the results for `NCCCCN` are 91.8% and 94.5%.
On the same counts, the results for `NS(=O)(=O)c1cc2c(cc1Cl)NCNS2(=O)=O` are 103% and 102%.
Regarding `CN1CCN(CC(=O)N2c3ccccc3C(=O)Nc3cccnc32)CC1`, in assay [1], the activity remaining was 117%. Also, in assay [2], the remaining activity was 94.6%.
Turning to `N[C@@H](C(=O)N[C@@H]1C(=O)N2C(C(=O)O)=C(Cl)CS[C@H]12)c1ccccc1`, the activity remaining in assay [1] was 103%. The remaining activity in assay [2] is 120%.
On the same counts, the results for `CCN(CC)CCNC(=O)c1ccc(N)cc1` are 95.4% and 96.2%.
Take `CN1CCN(C2=Nc3ccccc3Oc3ccc(Cl)cc32)CC1`: the activity remaining in assay [1] is 120%. Further, in assay [2], the remaining activity is 110%.
For `N[C@@H](Cc1ccc(O)c(O)c1)C(=O)O`, the activity remaining in assay [1] was 115%. For the same molecule, the remaining activity in assay [2] was 97%.
Regarding `O=C(C1CCCCC1)N1CC(=O)N2CCc3ccccc3C2C1` (stereo not given), the activity remaining in assay [1] is 123%. The remaining activity in assay [2] is 104%.
On the same counts, the results for `CS(=O)(=O)Nc1ccc([N+](=O)[O-])cc1Oc1ccccc1` are 113% and 117%.
As for `c1ccc([C@H]2CN3CCSC3=N2)cc1`, in assay [1], the activity remaining was 117%. Further, the remaining activity in assay [2] was 112%.
Taken in the same sequence, the figures for `Nc1ncn([C@@H]2O[C@H](CO)[C@@H](O)[C@H]2O)c(=O)n1` were 104% and 112%.
For the molecule `Cc1cnc(NC(=O)C2=C(O)c3ccccc3S(=O)(=O)N2C)s1`, the activity remaining in assay [1] was 118%. For the same molecule, in assay [2], the remaining activity was 120%.
Taken in the same sequence, the figures for `Cc1nnc(SCC2=C(C(=O)O)N3C(=O)[C@@H](NC(=O)Cn4cnnn4)[C@H]3SC2)s1` were 101% and 119%.
On to `NC(N)=NC(=O)c1nc(Cl)c(N)nc1N`, for which the activity remaining in assay [1] is 118%. For the same molecule, the remaining activity in assay [2] is 105%.
For `Cn1c(=O)c2[nH]cnc2n(C)c1=O`, the activity remaining in assay [1] was 120%. Also, the remaining activity in assay [2] was 111% and 102%.
For `CC(CN(C)C)CN1c2ccccc2CCc2ccccc21` (stereo not given), in assay [1], the activity remaining is 105%. Besides, the remaining activity in assay [2] was 106%.
Taken in the same sequence, the figures for `COC(=O)[C@H]1[C@H]2C[C@H]3c4[nH]c5ccccc5c4CCN3C[C@H]2CC[C@@H]1O` were 107% and 95.4%.
On the same counts, the results for `Cc1scc2c1N(C(=O)CN1CCN(C)CC1)c1ccccc1NC2=O` are 117% and 105%.
On to `O=c1[nH]cc(F)c(=O)[nH]1`, for which, in assay [1], the activity remaining was 96.1%. The remaining activity in assay [2] is 98.4%.
Take `NS(=O)(=O)c1cc2c(cc1Cl)NC=NS2(=O)=O`: the activity remaining in assay [1] is 113%. In assay [2], the remaining activity was 123%.
For the molecule `CC(C)NCC(O)c1cc(O)cc(O)c1` (stereo not given), in assay [1], the activity remaining was 126%. Further, the remaining activity in assay [2] is 118%.
As to `CN1CCC[C@@H]1CCO[C@](C)(c1ccccc1)c1ccc(Cl)cc1`, in assay [1], the activity remaining was 99.3%. Further, the remaining activity in assay [2] is 109%.
